Data on eight compounds can be found in PubChem BioAssay (NCI).

Among the test systems are HT29 colon; SNB-75 CNS; SNB-19 CNS; U251 CNS; PC-3 prostate; SK-MEL-5 melanoma; UACC-62 melanoma; LOX IMVI melanoma; SK-MEL-28 melanoma; SK-MEL-2 melanoma; EKVX NSCLC; SN12C renal; UO-31 renal; TK-10 renal; ACHN renal; CAKI-1 renal; A498 renal; CCRF-CEM leukemia; MOLT-4 leukemia.
Holding throughout (assay): NCI-60 one-dose screen, 48 h (100 = growth as untreated, 0 = no growth, -100 = all killed)
Holding throughout (conditions): 10 µM

The structures appear in SMILES notation. The panel holds about 83,000 compounds, 20% with a hit somewhere; the sample as a whole holds those more often.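 Percent growth is the endpoint: 0 to 100 indicates growth inhibition (40 means 60% inhibition), 0 means no net growth, and negative values indicate cell death.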 Values without a mark were called inactive. Calls of active or inactive are those of the source. Rule for the calls: active = growth percent below 10; inactive = the rest.

In the case of `CN(CCO)c1oc(-c2ccccc2)nc1[P+](c1ccccc1)(c1ccccc1)c1ccccc1`, the growth in the assay with HT29 colon was 7.78% (active); in the assay with SNB-75 CNS it was -2.5% (active); in the assay on SNB-19 CNS, 9.54% (active); in the assay on U251 CNS it was 15.3%; with PC-3 prostate, 10.8%; in the assay with SK-MEL-5 melanoma, -93.3% (active). Further, the growth was -30.2% (active) with UACC-62 melanoma; -67.2% (active) in the assay with LOX IMVI melanoma; 12% in the assay on SK-MEL-28 melanoma; -33.8% (active) in the assay on SK-MEL-2 melanoma; 18.1% with EKVX NSCLC; -3.43% (active) in the assay with SN12C renal. Moreover, the growth is 74.3% with UO-31 renal; 24% in the assay on TK-10 renal; 56.3% in the assay with ACHN renal; 59.7% with CAKI-1 renal; -7.19% (active) with A498 renal; 9.94% (active) with CCRF-CEM leukemia. The growth with MOLT-4 leukemia was 13.4%.
For the compound `Cc1cc(C)nc(/N=C(\N)Nc2ccc(S(=O)(=O)Nc3nc(C)cc(C)n3)cc2)n1`, the growth in the assay with HT29 colon is 116%; in the assay on SNB-75 CNS it was 78%; in the assay with SNB-19 CNS, 102%; in the assay on U251 CNS, 106%; in the assay with PC-3 prostate, 105%; in the assay with SK-MEL-5 melanoma, 102%. Also, the growth with UACC-62 melanoma is 100%; with LOX IMVI melanoma, 98.6%; with SK-MEL-28 melanoma it was 106%; with SK-MEL-2 melanoma, 107%; with EKVX NSCLC, 104%; in the assay with SN12C renal, 111%. Further, the growth with UO-31 renal was 85%; in the assay on TK-10 renal, 105%; in the assay with ACHN renal, 115%; with CAKI-1 renal it was 100%; with A498 renal, 112%; with CCRF-CEM leukemia, 96.2%. For the same compound, the growth in the assay with MOLT-4 leukemia is 104%.
Take `CCCn1c(=O)c2[nH]c(-c3ccc(OCc4nc5ccc(F)cc5[nH]4)cc3)nc2n(CCC)c1=O`: the growth was 26.7% in the assay on HT29 colon; -23.5% (active) in the assay with SNB-75 CNS; 50.4% in the assay with SNB-19 CNS; 0.191% (active) in the assay with U251 CNS; 36.3% with PC-3 prostate; -22.5% (active) in the assay on SK-MEL-5 melanoma. The growth is 3.86% (active) in the assay with UACC-62 melanoma; -29.3% (active) in the assay with LOX IMVI melanoma; 38% in the assay on SK-MEL-28 melanoma; 28.6% in the assay with SK-MEL-2 melanoma; 34.4% in the assay on EKVX NSCLC; -20.1% (active) with SN12C renal. Moreover, the growth with UO-31 renal is -78.7% (active); with ACHN renal it was -56.6% (active); in the assay on CAKI-1 renal it was 6.55% (active); with A498 renal, -85.8% (active); in the assay with CCRF-CEM leukemia, 44%; in the assay on MOLT-4 leukemia, 24.7%.
Consider `Cc1ccc(CSc2nc(-c3ccc(F)cc3)c(C#N)c(=O)[nH]2)cc1`, for which the growth in the assay with HT29 colon was 89.3%; with SNB-75 CNS, 115%; in the assay with SNB-19 CNS, 109%; with U251 CNS it was 96.6%; with PC-3 prostate it was 95.5%; with SK-MEL-5 melanoma it was 94.5%. Further, the growth in the assay on UACC-62 melanoma was 93.8%; in the assay with LOX IMVI melanoma, 95.6%; in the assay with SK-MEL-28 melanoma, 111%; with SK-MEL-2 melanoma it was 103%; with EKVX NSCLC it was 99.6%; in the assay with SN12C renal, 102%. Further, the growth in the assay on UO-31 renal is 96.2%; with ACHN renal it was 100%; in the assay on CAKI-1 renal, 92.5%; in the assay with A498 renal, 99.3%; in the assay on CCRF-CEM leukemia, 94.7%; in the assay on MOLT-4 leukemia, 88.4%.
For the compound `Clc1cccc(N/N=C/c2c[nH]c3ccccc23)n1`, the growth in the assay with HT29 colon is 30.4%; in the assay with SNB-75 CNS, 15.5%; in the assay on SNB-19 CNS it was 43.2%; with U251 CNS, 34.7%; in the assay with PC-3 prostate, 25.2%; in the assay on SK-MEL-5 melanoma it was 41.7%. In addition, the growth in the assay on UACC-62 melanoma is 55.1%; with LOX IMVI melanoma it was 17.9%; in the assay with SK-MEL-2 melanoma, 73.3%; in the assay on EKVX NSCLC it was 32.4%; in the assay with SN12C renal, 16.8%; in the assay with UO-31 renal, 10.4%. Besides, the growth was 71.7% with TK-10 renal; 44.7% in the assay with ACHN renal; 75.7% in the assay with A498 renal; 8.71% (active) in the assay with CCRF-CEM leukemia; 23.8% with MOLT-4 leukemia.
Consider `N#Cc1ccc(-c2nn(-c3ccc(C(=O)O)cc3)cc2CNc2cc(Cl)cc(Cl)c2)cc1`, for which the growth in the assay on HT29 colon is 39.7%; with SNB-75 CNS, 78.5%; in the assay on SNB-19 CNS, 55.8%; in the assay with U251 CNS, 32.8%; in the assay on PC-3 prostate, 33.6%; in the assay with SK-MEL-5 melanoma it was 23.9%. Besides, the growth in the assay with UACC-62 melanoma was 28.5%; with LOX IMVI melanoma it was 7.12% (active); in the assay on SK-MEL-28 melanoma, 18.1%; in the assay on SK-MEL-2 melanoma, 81.7%; in the assay with EKVX NSCLC it was 63.3%; in the assay on SN12C renal, 50.9%. Further, the growth with UO-31 renal is 33.2%; in the assay on TK-10 renal it was 111%; in the assay on ACHN renal it was 55.3%; in the assay on CAKI-1 renal, 63%; with A498 renal, 103%; in the assay with CCRF-CEM leukemia, 13.7%. For the same compound, in the assay on MOLT-4 leukemia, the growth was 15.8%.
On to `C=CCn1c(SCC(=O)Nc2ccc(C(=O)/C=C/c3ccccc3)cc2)nnc1-c1c[nH]c2ccccc12`, for which the growth in the assay on HT29 colon was -31.5% (active); in the assay on SNB-75 CNS, 82.3%; with SNB-19 CNS, 54.1%; with U251 CNS it was -52.5% (active); in the assay with PC-3 prostate, 39.4%; in the assay on SK-MEL-5 melanoma, 27.7%. In addition, the growth in the assay on UACC-62 melanoma is 47%; in the assay with LOX IMVI melanoma it was -100% (active); in the assay on SK-MEL-2 melanoma, 58.3%; in the assay with EKVX NSCLC, 40.9%; with SN12C renal, 68.3%; with TK-10 renal, 89.2%. The growth is 52.2% in the assay on ACHN renal; 57.3% in the assay with CAKI-1 renal; 109% in the assay on A498 renal; 55.4% in the assay on CCRF-CEM leukemia; 33.2% in the assay with MOLT-4 leukemia.
`COc1ccc(CN2[C@H](C(=O)NCCCCCCC(=O)NO)Cc3c([nH]c4ccccc34)[C@H]2C2CC2)cc1`: the growth was 6.33% (active) in the assay on HT29 colon; 6.72% (active) in the assay with SNB-19 CNS; -20.8% (active) in the assay on U251 CNS; 19.1% with PC-3 prostate; -88% (active) in the assay on SK-MEL-5 melanoma; -68.6% (active) with UACC-62 melanoma. Further, the growth in the assay with LOX IMVI melanoma was -100% (active); with SK-MEL-28 melanoma, 9.84% (active); in the assay with SK-MEL-2 melanoma it was -16.7% (active); with EKVX NSCLC, 16.8%; in the assay with SN12C renal, 7.85% (active); in the assay on UO-31 renal it was 7.67% (active). The growth in the assay on TK-10 renal was -19.7% (active); in the assay on ACHN renal, 0.712% (active); in the assay on CAKI-1 renal it was 4% (active); in the assay with A498 renal, -38.3% (active); in the assay on CCRF-CEM leukemia, 19.7%; with MOLT-4 leukemia it was 12.2%.
